Experimental data reported in PubChem BioAssay (NCI).
Compounds without any hit were thinned out: in the full panel of roughly 79,000, 15% have a hit. Active and inactive are the calls of the source. Rule as the data show it: active = growth inhibition above about 70%; inactive = the rest.

Experiments:
[1] = NCI Yeast Anticancer Drug Screen. Data for the rad50 strain (AID 155);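 also: 0% = growth of vehicle-only cultures of the same strain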; details: S. cerevisiae rad50 strain growth inhibition; at 50.0 µM; hits give high values
Method in brief: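 Vehicle-treated cultures provide the reference for the growth inhibition reported for compound-exposed, repair-deficient yeast.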

[2] = NCI Yeast Anticancer Drug Screen. Data for the mec2-1 strain (AID 157); details: S. cerevisiae mec2-1 strain, at 50.0 µM, hits give high values
Method in brief: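 Compounds were applied to mec2-1 yeast cells. Their growth was then compared with that of vehicle-treated cultures to give growth inhibition.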

[3] = NCI Yeast Anticancer Drug Screen. Data for the sgs1 mgt1 strain (AID 161);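 also: 0% = growth of cultures given vehicle only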; details: S. cerevisiae sgs1 mgt1 strain, at 50.0 µM, hits give high values
Method in brief: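 Yeast cells carrying a defined DNA-repair defect were exposed to test compounds. Growth inhibition was measured relative to vehicle-treated controls.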

[4] = NCI Yeast Anticancer Drug Screen. Data for the cln2 rad14 strain (AID 165);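 also: 0% = growth equal to vehicle treated cultures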; details: S. cerevisiae cln2 rad14 strain, at 50.0 µM, hits give high values
Method in brief: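 Strain: cln2 rad14 yeast, altered in cell cycle control and DNA damage repair. Read-out: growth inhibition vs vehicle.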

[5] = NCI Yeast Anticancer Drug Screen. Data for the bub3 strain (AID 167); details: S. cerevisiae bub3 mutant strain, at 50.0 µM, hits give high values
Method in brief: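 Mutant yeast screening strain plus compound; vehicle-treated cultures serve as the 0% inhibition reference.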

[6] = NCI Yeast Anticancer Drug Screen. Data for the mlh1 rad18 strain (AID 175); details: S. cerevisiae mlh1 rad18 strain growth inhibition; at 50.0 µM; hits give high values
Method in brief: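 A repair-deficient yeast strain is exposed to test compound, and growth is scored relative to vehicle-treated controls.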

Measured: growth inhibition

CCc1cccc(CC)c1NC(=O)CC1SC(N)=NC1=O (stereo unspecified)
inactive: [1] -4.45% | [2] -19.2% | [3] -1.95% | [4] 9.8% | [5] 15.7% | [6] -24.9%

COc1ccc(-c2cc3cc(CCCOC4OC(COC5OCC(O)C(O)C5O)C(O)C(O)C4O)cc(OC)c3o2)cc1OC (stereo unspecified)
inactive: [1] 31% | [2] 17.4% | [3] 34.6% | [4] 23.8% | [5] 8.8% | [6] 23.4%

Clc1ccc(CSc2cnnc(SCc3ccc(Cl)cc3Cl)c2SCc2ccc(Cl)cc2Cl)c(Cl)c1
inactive: [1] 5.9% | [2] 5.9% | [3] 8.05% | [4] 2.25% | [5] -5.15% | [6] -6.6%

COc1cc(/C=N/NC(N)=O)cc(OC)c1O
inactive: [1] -0.6% | [2] -11.8% | [3] -34.4% | [4] -14.6% | [5] 33.3% | [6] -4.75%

CCNC(=O)NS(=O)(=O)c1ccc(Sc2ccc(Cl)cc2)nc1
inactive: [1] -5.8% | [2] -2.95% | [3] -7.5% | [4] -5.7% | [5] -0.55% | [6] -0.4%

COC(=O)C#Cc1cccc(OC)c1OC
inactive: [1] 22.1% | [2] 14.9% | [3] 22.9% | [4] -31.2% | [5] 12.3% | [6] 10.2%

CCCCCCCNC(C)=O
inactive: [1] 14.1% | [2] 15.5% | [3] 3.6% | [4] 10.1% | [5] -0.7% | [6] -5%

O=C1NC(CO)C(=O)NC1CO (stereo unspecified)
inactive: [1] 3.7% | [2] -4.4% | [3] -12.2% | [4] -2.75% | [5] 0.25% | [6] -4.8%

C/C(=N/NS(=O)(=O)c1ccc(C)cc1)C(C)C
inactive: [1] 3.05% | [2] 1.75% | [3] 10.8% | [4] -6.85% | [5] 3.4% | [6] 23.8%

COc1ccc(C(O)C(C)(C(=O)O)c2ccccc2)cc1 (stereo unspecified)
inactive: [1] 2.95% | [2] 2.25% | [3] 4.6% | [4] -6.35% | [5] -5.05% | [6] 8.55%

COC(CCC#N)c1ccc(Cl)cc1 (stereo unspecified)
inactive: [1] -31.9% | [2] -20.6% | [3] -26.6% | [4] 1.7% | [5] -31.9% | [6] -26.6%

O=C(O)CC(c1ccccc1)C(CC(=O)O)c1ccccc1.[NH-]C1CCCCC1[NH-].[Pt+2] (stereo unspecified)
inactive: [1] 37.2% | [2] 7.8% | [3] -49.9% | [4] -5.55% | [5] -36.9% | [6] -5.6%

CSc1ncnc2[nH]ncc12
inactive: [1] 4.5% | [2] 20.9% | [3] -30.5% | [4] -20.9% | [5] -0.4% | [6] -62.1%

Cc1oc(C)c2c(N=Nc3ccc([N+](=O)[O-])cc3[N+](=O)[O-])c3ccccc3c(O)c12
inactive: [1] 25% | [2] 25.1% | [3] 11.4% | [4] -27.6% | [5] 37.5% | [6] 49.6%

COc1ccc(NC(=O)COC(=O)c2cccc3c(=O)c4ccccc4[nH]c23)cc1
inactive: [1] 43.4% | [2] 41.2% | [3] 27.4% | [4] 23.2% | [5] 21.2% | [6] 48.6%

CCCCN(CCCC)C(C)=O
inactive: [1] -45.1% | [2] -4.85% | [3] 17.1% | [4] -35% | [5] 5.15% | [6] -8.2%

CC(=O)c1nc2ccccc2n1CC(=O)c1ccc(Cl)cc1
inactive: [1] -9.25% | [2] 11.3% | [3] 18.9% | [4] 12.6% | [5] 43.7% | [6] -3.55%

Cc1cc(OCCCCCCC[N+](C)(C)Cc2ccc([N+](=O)[O-])o2)c(C(C)C)cc1Cl
active: [1] 99.6% | [2] 99.8% | [3] 99.8% | [4] 99.6% | [5] 99.5% | [6] 99.7%

CC(=O)OCC(CBr)(CBr)COC(C)=O
inactive: [1] 8.85% | [2] -41.4% | [3] -6.05% | [4] -102% | [5] -20.8% | [6] 23.1%

Cc1cc(C)c(C)c(Br)c1
inactive: [1] 5% | [2] 4.6% | [3] -0.55% | [4] -33.1% | [5] 2.4% | [6] 4.9%

CC(O)(c1cccc(OCc2ccccc2)c1)c1ccccn1 (stereo unspecified)
inactive: [1] 12.3% | [2] 0.05% | [3] 5.7% | [4] -11.4% | [5] -6.15% | [6] -7.8%

COc1ccc(/C=N/Nc2nc3ccccc3c(=O)n2-c2ccccc2)c(OCc2ccccc2)c1
inactive: [1] 4.7% | [2] 5.2% | [3] 5.5% | [4] -0.1% | [5] 9% | [6] 9.85%

O=C(OCCCCCCCCOC(=O)c1cccc([N+](=O)[O-])c1)c1cccc([N+](=O)[O-])c1
inactive: [1] 20.9% | [2] 11.8% | [3] 11.8% | [4] 8.15% | [5] -5.55% | [6] 4.85%

COC(=O)CCC(=O)CC(=O)C1=NS(=O)(=O)c2nc(S(N)(=O)=O)c(Cl)cc2N1
inactive: [1] -5.3% | [2] 6.7% | [3] -14.8% | [4] -24.6% | [5] -16.1% | [6] -1.35%

c1ccc(CCc2ccncc2)cc1
inactive: [1] -3.05% | [2] -22.6% | [3] -8.35% | [4] -26.5% | [5] 3.6% | [6] -13.3%

C/C(=N/NC(N)=O)c1c(C)c(Cl)cc(Cl)c1OCCCC(C)C
inactive: [1] -8.1% | [2] -3.05% | [3] 0.45% | [4] -6.1% | [5] 22.9% | [6] -10.6%

CC(=O)N/C(=C\c1ccccc1)C(N)=O
inactive: [1] 9.9% | [2] 12.9% | [3] 1.2% | [4] 0.6% | [5] 36% | [6] 1.55%

CCOC(=O)CC(C)C1(C=O)CCCCC1=O (stereo unspecified)
inactive: [1] -3.2% | [2] -30.3% | [3] -11.7% | [4] 7.25% | [5] -19.5% | [6] -17.4%

CC(=O)NC(c1ccc(F)cc1)(c1ccc(F)cc1)C(F)(F)F
inactive: [1] 40.4% | [2] 11.1% | [3] 42.2% | [4] 35.6% | [5] 43% | [6] 40.9%

COc1cc(NCCCCC2CCCCN2)c2ncccc2c1 (stereo unspecified)
inactive: [1] 15.7% | [2] 2% | [3] 39% | [4] -11.4% | [5] 55.5% | [6] 48.8%

O=C1OC(=C(Cl)Cl)C2C3c4ccccc4C(c4ccccc43)C12 (stereo unspecified)
inactive: [1] 21.9% | [2] 21.6% | [3] -1.5% | [4] 8.75% | [5] 2.7% | [6] 18.2%

C=C(C)COc1ccc(C)cc1Br
inactive: [1] -4.05% | [2] -4.05% | [3] 0% | [4] -51.8% | [5] 7.1% | [6] -13%

CC1=Nc2cc(C)c(C)cc2N2C1=CC1=C(C(=O)c3cc4ccccc4cc3C1=O)C2C (stereo unspecified)
inactive: [1] 16% | [2] 9.8% | [3] 16.2% | [4] 23.1% | [5] -3.85% | [6] 23.6%

CCOC(=O)c1c(N2CCCC2)ncn(Cc2ccccc2)c1=S
inactive: [1] 0.7% | [2] 12.4% | [3] 3.9% | [4] -7.75% | [5] 8.3% | [6] -5%

CC(=O)Nc1cc2c(s1)CCC1CC(=O)NN=C21 (stereo unspecified)
inactive: [1] -12.4% | [2] -25.6% | [3] -31.8% | [4] 1.9% | [5] -9.35% | [6] -11.5%

c1ccc(C2=NC(c3ccccc3)(c3ccccc3)N=C2c2ccccc2)cc1
inactive: [1] 2.75% | [2] 10.7% | [3] -11.2% | [4] -10.1% | [5] -8.55% | [6] 2.5%

COc1ccc(C2C3=CONC3CC3CCCCC32)cc1 (stereo unspecified)
inactive: [1] 4.5% | [2] -34.5% | [3] -0.4% | [4] 8.25% | [5] 6.25% | [6] 6.5%

CC(=O)Nc1c(C(=N)C#N)ncn1CCO
inactive: [1] 2.3% | [2] 10.2% | [3] 8.35% | [4] 11.2% | [5] -3.65% | [6] 5.5%

O=S(=O)([O-])[O-].O=c1[nH]cnc2nc[n-]c12.[OH3+].[OH3+].[Zn+2]
inactive: [1] -26.8% | [2] -29.2% | [3] -20.6% | [4] -7.9% | [5] -30.9% | [6] -36.2%

C#CCNC(=O)NC(CCCCNC(=O)OCc1ccccc1)C(=O)OCc1ccccc1 (stereo unspecified)
inactive: [1] -7.05% | [2] 2.9% | [3] -10.8% | [4] 10.3% | [5] 3.55% | [6] -4.8%

O=C(OCC1OC(c2ccccc2)OC2C(COC(=O)c3ccccc3)OC(c3ccccc3)OC12)c1ccccc1 (stereo unspecified)
inactive: [1] 4.4% | [2] 6.1% | [3] -0.6% | [4] 6.7% | [5] 12.4% | [6] 14.1%
